Consider 7 sequences from the supplement of paper PMC6555819.

Holding throughout (experiment): PBM binding z-score (relative to random genomic background probes); higher = stronger binding; sequences stand for … in GC…GCGATTGACAGCGTAGAATGAAGG
Experiment [1] deals with FXR:RXRa (NR concentration 270 nM, RXRa partner concentration 90 nM). Put shortly: (§1)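 Regression normalization was applied to scanned fluorescence from custom Agilent 4×180K protein-binding microarrays. Before scanning, arrays were incubated 1 h with ligand-free nuclear receptor dimers, and binding was detected with antibodies against each partner (one per run). Binding z-scores use the random background probes as reference.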

The test system of experiment [2] is LXRa:RXRa (NR concentration 270 nM, RXRa partner concentration 90 nM). Put shortly: as §1
For experiment [3], the system named is LXRa homodimer (NR concentration 270 nM). Summed up: as §1
Experiment [4] deals with LXRb homodimer (NR concentration 270 nM). Summed up: as §1
The subject of experiment [5] is PPARa:RXRa (NR concentration 270 nM, RXRa partner concentration 90 nM). Summed up: as §1
Experiment [6] has as its system PPARg:RXRa (NR concentration 180 nM, RXRa partner concentration 90 nM). Put shortly: as §1
Experiment [7] relates to PPARg:RXRa 270nM:90nM, anti-RXR (NR concentration 270 nM, RXRa partner concentration 90 nM). Summed up: as §1
Experiment [8] concerns PPARg:RXRa 30nM:10nM, anti-RXR (NR concentration 30 nM, RXRa partner concentration 10 nM). Put shortly: as §1
Experiment [9] concerns PPARg:RXRa 90nM:30nM, anti-RXR (NR concentration 90 nM, RXRa partner concentration 30 nM). Summed up:
as §1

The test system of experiment [10] is PPARg:RXRa DBDmut IVT, anti-RXR (DBD mutation: RXRa K156A/R161A, NR concentration 270 nM, RXRa partner concentration 90 nM). Put shortly: as §1
Experiment [11] relates to PPARg:RXRa IVT, anti-PPARg (NR concentration 270 nM, RXRa partner concentration 90 nM). Put shortly: as §1
Experiment [12] deals with PPARg DBDmut:RXRa IVT, anti-PPARg (DBD mutation: PPARg1 K132A/R137A, NR concentration 270 nM, RXRa partner concentration 90 nM). Summed up: as §1
Experiment [13] concerns PPARg DBDmut IVT, anti-PPARg (DBD mutation: PPARg1 K132A/R137A, NR concentration 270 nM). Summed up:
as §1

Experiment [14] relates to PPARg homodimer (NR concentration 180 nM). Summed up:
as §1

Experiment [15] has as its system PXR:RXRa (NR concentration 270 nM, RXRa partner concentration 90 nM). Put shortly: as §1
The test system of experiment [16] is PXR homodimer (NR concentration 270 nM). Put shortly: as §1
In experiment [17] the test system is RARa:RXR (NR concentration 270 nM, RXRa partner concentration 90 nM). Put shortly:
as §1

For experiment [18], the system named is RARa homodimer (NR concentration 270 nM). Summed up: as §1
The test system of experiment [19] is RARb:RXRa (NR concentration 270 nM, RXRa partner concentration 90 nM). Summed up: as §1
In experiment [20] the test system is LXRb:RXRa (NR concentration 270 nM, RXRa partner concentration 90 nM). Summed up: as §1

With CGTCAAAGTTCAAGGTAAAGTAACAGAAAGCAGC, the PBM binding z-score in [1] is 5.75; in experiment [2], 5.37; in experiment [3], 2.35; in [4] it was 0.837; in experiment [5], 4.4; in experiment [6], 4.51. The PBM binding z-score in [7] turned out to be 5.07; in [8], 2.5; in experiment [9] it was 3.89; in experiment [10], 0.433; in [11], 1.82; in experiment [12], 0.69. Besides, the PBM binding z-score was 0.346 in experiment [13]; 2.5 in experiment [14]; 3.99 in [15]; 2.2 in experiment [16]; 3.47 in experiment [17]; 1.3 in [18]. For the same sequence, the PBM binding z-score in experiment [19] stood at 4.95.

Take GCTGCTAGGTCAGGTTGGTCAGCTAACGGGTACG: the PBM binding z-score is 1.01 in experiment [1]; 0.656 in [2]; -0.0662 in [3]; -0.325 in experiment [4]; 1.52 in [5]; 0.389 in experiment [6]. Moreover, the PBM binding z-score in [7] is 0.622; in experiment [8] it was -0.261; in experiment [9], 0.176; in [10] it was 2.95; in [11], 2.05; in experiment [12], -0.747. Besides, the PBM binding z-score was -0.959 in experiment [13]; 0.974 in experiment [14]; 0.333 in experiment [15]; -0.532 in experiment [16]; 0.458 in [17]; -0.285 in experiment [18]. Besides, the PBM binding z-score in experiment [19] was found to be 3.33.

With TCTAGTTCGTCACGGAGGTCACACACGACGGGTA, the PBM binding z-score was 3.69 in experiment [1]; 3.72 in [2]; 2.25 in [3]; 1.17 in experiment [4]; 4.1 in experiment [5]; 2.17 in experiment [6]. The PBM binding z-score in [7] is 3.67; in experiment [8] it was 3.62; in experiment [9] it was 3.42; in experiment [10] it was 1.52; in experiment [11], 2.15; in experiment [12], 0.73. The PBM binding z-score in experiment [13] is 0.867; in experiment [14], 6.1; in experiment [15], 5.15; in experiment [16] it was 2.64; in [17], 5.11; in [18], 2.71. The sequence also gave a PBM binding z-score in [19] of 3.83.

Regarding GATACAGGGTCAAGGCCAGAGTACGCGTATTGAT, the PBM binding z-score was 6.67 in [1]; 4.16 in experiment [2]; 0.173 in experiment [3]; -0.282 in [4]; 5.44 in experiment [5]; 5.85 in [6]. Moreover, the PBM binding z-score came to 5.43 in [7]; 2.04 in experiment [8]; 4.11 in [9]; 2.82 in [10]; 3.95 in experiment [11]; 1.08 in [12]. Further, the PBM binding z-score in [13] worked out at 0.22; in experiment [14], 1.95; in experiment [15] it was 3.88; in experiment [16] it was 0.227; in [17] it was 4.46; in experiment [18], 0.587. In [19], this sequence yielded a PBM binding z-score of 4.44.

Take ATCGAAAGGTCGTGAGGTGAGTTTACAGAAAGGC: the PBM binding z-score in experiment [1] came out at 5.54; in experiment [2], 4.05; in experiment [3] it was 0.339; in experiment [4], 0.313; in experiment [5], 5.21; in experiment [6], 4. In addition, the PBM binding z-score in experiment [7] was 4.18; in [8], 1.98; in experiment [9], 3.05; in experiment [10] it was 0.311; in experiment [11] it was 2.19; in experiment [12], 0.802. Also, the PBM binding z-score in experiment [13] came out at 0.81; in [14] it was 2.01; in [15], 4.1; in experiment [16] it was 1.52; in experiment [17], 4.59; in experiment [18], 0.718. The sequence further had a PBM binding z-score in experiment [19] of 4.08.

On to CCCAGTAGGTTACGAGGGGGCATTCAGTGCGAAT, for which the PBM binding z-score worked out at 2.52 in experiment [1]; 7.2 in experiment [2]; 1.48 in experiment [3]; 6.4 in [20]; 3.75 in experiment [6]; 4.46 in experiment [7]. Moreover, the PBM binding z-score stood at 1.62 in [8]; 3.59 in experiment [9]; 5.3 in experiment [10]; 5.49 in experiment [11]; 1.71 in experiment [14]; 4.89 in experiment [15]. Besides, the PBM binding z-score in experiment [16] turned out to be 5.08; in [17], 2.68; in [18], 0.297; in experiment [19], 2.2.

Turning to CTTAGTTGGTCAGGAGGTCACACACCGGATATGA, the PBM binding z-score in [1] worked out at 3.89; in [2], 3.72; in experiment [3] it was 2.38; in experiment [4], 0.947; in [5], 4.35; in experiment [6] it was 4.41. For the same sequence, the PBM binding z-score in [7] was 4.69; in [8] it was 2.41; in [9] it was 4.39; in [10], 3.35; in experiment [11], 4.3; in [12], 1.44. Further, the PBM binding z-score in experiment [13] worked out at 1.09; in [14], 3.81; in [15], 4.37; in experiment [16], 1.79; in experiment [17], 4.74; in experiment [18] it was 3.28. The same sequence registered a PBM binding z-score in [19] of 3.83.
